Measurements published in the supplement of paper PMC13380429.

Tested on: Vero E6 infected with SARS-CoV-2
Assay: inhibition of SARS-CoV-2 cytopathic effect; higher = more antiviral protection, active = above 15
Details: 48 h

Measured: inhibition of SARS-CoV-2 cytopathic effect

CS(=O)(=O)c1cc(F)cc2c3c(n(Cc4ccc(Cl)cc4)c12)[C@@H](CC(=O)O)CC3 [laropiprant]
inactive: 1 nM 0.24% | 8.33 nM -3% | 100 nM -0.36% | 833.33 nM 1.31% | 10000 nM 2.04%

CN(C)C(=O)n1nnnc1Cc1ccc(-c2ccccc2)cc1
inactive: 1 nM -1.07% | 8.33 nM 2.48% | 100 nM 0.66% | 833.33 nM 2.07% | 10000 nM 1.15%

CNC(=N)NC(=O)Nc1c(C)cccc1C [lidamidine]
inactive: 1 nM 0.93% | 8.33 nM 2.74% | 100 nM 3.39% | 833.33 nM 3.62% | 10000 nM -2.49%

CC(=O)O[C@H]1C[C@@H]2CC[C@@H]3[C@H](CC[C@@]4(C)[C@H]3C[C@H]([N+]3(C)CCCCC3)[C@@H]4OC(C)=O)[C@@]2(C)C[C@@H]1[N+]1(C)CCCCC1 [pancuronium]
inactive: 1 nM -2.97% | 8.33 nM -1.22% | 100 nM -0.15% | 833.33 nM -0.93% | 10000 nM -1.28%

CC1(C)N=C(N)N=C(N)N1OCCCOc1cc(Cl)c(Cl)cc1Cl
inactive: 1 nM -1.05% | 8.33 nM 0.38% | 100 nM 0.21% | 833.33 nM 0.74% | 10000 nM -2.49%

COC(=O)C1=C(C)NC(C)=C(C(=O)O[C@H]2CCN(Cc3ccccc3)C2)[C@H]1c1cccc([N+](=O)[O-])c1 [barnidipine]
inactive: 1 nM 2.33% | 8.33 nM 1.62% | 100 nM 1.31% | 833.33 nM 3.84% | 10000 nM -0.56%
